Test results published in PubChem BioAssay (EPA / NIEHS).
Values joined by “and” are separate entries in the source; they are usually repeats but may differ in a detail not shown here. Identical values can stand only once. Results filed as inconclusive are left out. More than one record can exist for a structure, and the calls need not agree. Active and inactive are the calls of the source. The calls were made as follows: active = hit-call score of the fitted dose curve at least 0.9, where 1 is the maximum; inconclusive = response in the unintended direction; inactive = score below 0.9.

Tested on: not listed separately
Experiment: TOX21_p53_BLA_p5_viability: Viability Assessment in the Tox21 HCT-116 p53 Agonism Beta-lactamase Assay, Phase 5 (AID 2283600)
Procedure, shortened: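 Cells were plated at 4000/well, rested 5 h at 37C, then given compounds in DMSO (217-fold dilution) for 16 h at 37C, 5% CO2. Following the CCF4-AM beta-lactamase read, CellTiter-Glo was added and luminescence was read after 30 min at room temperature.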

Structure (SMILES) | outcome | AC50
CCCCCCC(=O)O | inactive | –
O=C1OC2(c3ccccc31)c1cc(Br)c(O)c(Br)c1Oc1c2cc(Br)c(O)c1Br | inactive | –
OCCC(F)(F)C(F)(F)C(F)(F)C(F)(F)C(F)(F)C(F)(F)F | inactive | –
COCC(C)O (stereo not given) | inactive | –
CCc1nn(C2CCCCC2)c2cc(C3(C#N)CCC(C(=O)O)CC3)ccc12 (stereo not given) | inactive | –
C[C@@H]1C[C@H]2[C@@H]3CCC4=CC(=O)C=C[C@]4(C)[C@@]3(F)[C@@H](O)C[C@]2(C)[C@@]1(O)C(=O)COP(=O)(O)O | inactive | –
CC1=C(/C=C/C(C)=C/C=C/C(C)=C/C(=O)O)C(C)(C)CCC1 | inactive | –
NC(=O)N1C(=O)C(C(=O)c2cc(Cl)cs2)c2cc(F)c(Cl)cc21 (stereo not given) | inactive | –
OCCC(F)(F)C(F)(F)C(F)(F)C(F)(F)C(F)(F)C(F)(F)C(F)(F)C(F)(F)F | inactive | –
Cc1ccc(S(=O)(=O)O)c(C)c1 | inactive | –
CN1CCN(c2ccccc2/C=C2\SCCN(c3ccc(Cl)c(Cl)c3)C2=O)CC1 | – | 83.7 µM (active)
OC1CCCCC1 | inactive | –
CCCCOCCO | inactive | –
CC(=O)NC1(c2cccc(F)c2)CCN(CC[C@@]2(c3ccc(Cl)c(Cl)c3)CN(c3ccccc3)C(=O)CO2)CC1 | – | 60.3 µM (active)
Cc1cc(C)c(O)c(C)c1 | inactive | –
CCN(CC)CCNc1ccc(CNC=O)c2sc3ccc(OC)cc3c(=O)c12 | inactive | –
COc1ccc([N+](=O)[O-])cc1N | inactive | –
Cc1cc(CCN2CCN(c3nsc4ccccc34)CC2)cc2c1NC(=O)CC2(C)C | inactive | –
CCCCC(CC)COC(=O)CCCCC(=O)OCc1ccccc1 (stereo not given) | inactive | –
c1ccc2c(c1)Cc1ccccc1-2 | inactive | –
CCCCCCCCCCCCCC[N+](C)(C)C | inactive | 76.6 µM (active) and 45.3 µM (active)
O=C(OCCOCCOC(=O)c1ccccc1)c1ccccc1 | inactive | –
CC(O)CO (stereo not given) | inactive | –
CCC(C)(C)C1CCC(O)CC1 (stereo not given) | inactive | –

Biological target: Cellular tumor antigen p53 (Homo sapiens) (UniProt P04637)
Sequence (P04637 whole entry, looked up): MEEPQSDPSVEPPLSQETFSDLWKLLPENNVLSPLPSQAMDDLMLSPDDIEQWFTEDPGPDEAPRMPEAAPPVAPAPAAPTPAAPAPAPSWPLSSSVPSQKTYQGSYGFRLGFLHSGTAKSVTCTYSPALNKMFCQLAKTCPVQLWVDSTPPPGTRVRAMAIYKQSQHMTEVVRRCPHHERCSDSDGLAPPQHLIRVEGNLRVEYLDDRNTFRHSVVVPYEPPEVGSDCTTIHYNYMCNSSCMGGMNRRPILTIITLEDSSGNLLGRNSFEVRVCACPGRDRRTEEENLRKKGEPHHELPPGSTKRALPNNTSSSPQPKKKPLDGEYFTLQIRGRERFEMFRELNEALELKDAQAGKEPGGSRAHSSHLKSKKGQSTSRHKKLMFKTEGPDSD
Experiment: TOX21_p53_BLA_p4_ratio: Tox21 HCT-116 p53 Agonism Beta-lactamase Assay, Ratio, Phase 4 (AID 2283601)
Procedure, shortened: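 Signal is the blue/green (460nm/530nm) ratio of cleaved versus uncleaved CCF4-AM substrate, read after 2 h substrate loading. Cells were HCT116 carrying the p53-responsive beta-lactamase reporter, dosed 16 h at 37C, 5% CO2; CellTiter-Glo measured in parallel.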

Structure (SMILES) | outcome | AC50
CCCCCCC(=O)O | inactive | –
OCCC(F)(F)C(F)(F)C(F)(F)C(F)(F)C(F)(F)C(F)(F)F | inactive | –
COCC(C)O (stereo not given) | inactive | –
CC(C)CCCCCCOC(=O)CCCCC(=O)OCCCCCCC(C)C | inactive | –
CCc1nn(C2CCCCC2)c2cc(C3(C#N)CCC(C(=O)O)CC3)ccc12 (stereo not given) | – | 75.2 µM (active)
CC1=C(/C=C/C(C)=C/C=C/C(C)=C/C(=O)O)C(C)(C)CCC1 | inactive | –
NC(=O)N1C(=O)C(C(=O)c2cc(Cl)cs2)c2cc(F)c(Cl)cc21 (stereo not given) | – | 14 µM (active)
OCCC(F)(F)C(F)(F)C(F)(F)C(F)(F)C(F)(F)C(F)(F)C(F)(F)C(F)(F)F | inactive | –
Cc1ccc(S(=O)(=O)O)c(C)c1 | inactive | –
CN1CCN(c2ccccc2/C=C2\SCCN(c3ccc(Cl)c(Cl)c3)C2=O)CC1 | inactive | –
NC(=O)N(O)[C@@H]1C=C[C@H](Oc2cccc(Oc3ccc(F)cc3)c2)C1 | – | 74.5 µM (active)
CC(=O)NC1(c2cccc(F)c2)CCN(CC[C@@]2(c3ccc(Cl)c(Cl)c3)CN(c3ccccc3)C(=O)CO2)CC1 | – | 65 µM (active)
CC(O)C(=O)O (stereo not given) | inactive | –
Cc1cc(C)c(O)c(C)c1 | inactive | –
CCN(CC)CCNc1ccc(CNC=O)c2sc3ccc(OC)cc3c(=O)c12 | – | 12.1 µM (active)
COc1ccc([N+](=O)[O-])cc1N | inactive | –
Cc1cc(CCN2CCN(c3nsc4ccccc34)CC2)cc2c1NC(=O)CC2(C)C | – | 82.8 µM (active)
CCCCCCCCCCCCCCCS(=O)(=O)Oc1ccccc1 | inactive | –
CCCCC(CC)COC(=O)CCCCC(=O)OCc1ccccc1 (stereo not given) | inactive | –
c1ccc2c(c1)Cc1ccccc1-2 | inactive | –
CCCCCCCCCCCCCC[N+](C)(C)C | – | 63.8 µM (active) and 26.6 µM (active) and 23.1 µM (active)
O=C(OCCOCCOC(=O)c1ccccc1)c1ccccc1 | inactive | –
CC(O)CO (stereo not given) | inactive | –
CCC(C)(C)C1CCC(O)CC1 (stereo not given) | inactive | –

Tested on: not listed separately
Experiment: Tanguay_ZF_120hpf_MORT_legacy: (Legacy) Oregon State University Tanguay Lab 120 Hour Post-fertilization zebrafish Assay for Mortality (AID 2283633)
Procedure, shortened: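 Dechorionated Tropical 5D wild-type zebrafish embryos, one per well from 6 hpf, were statically exposed at 28C in the dark until 120 hpf (0.64% DMSO final). Mortality was scored as present/absent by brightfield microscopy, fitted positively versus DMSO.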

Structure (SMILES) | outcome
CCCCCCC(=O)O | inactive
CCCCCCCCCCCCc1ccccc1S(=O)(=O)O | inactive
OCCC(F)(F)C(F)(F)C(F)(F)C(F)(F)C(F)(F)C(F)(F)F | inactive
COCC(C)O (stereo not given) | inactive
CC(C)CCCCCCOC(=O)CCCCC(=O)OCCCCCCC(C)C | inactive
CCCCOCCO | inactive
NC(=O)N(O)[C@@H]1C=C[C@H](Oc2cccc(Oc3ccc(F)cc3)c2)C1 | inactive
CC[C@H](C)[C@@H](C(=O)O)n1sc2ccccc2c1=O | inactive
CC(O)CO (stereo not given) | inactive
CCC(C)(C)C1CCC(O)CC1 (stereo not given) | inactive

Tested on: not listed separately
Experiment: Tanguay_ZF_120hpf_YSE_legacy: (Legacy) Oregon State University Tanguay Lab 120 Hour Post-fertilization zebrafish Assay for Yolk Sac Edema (AID 2283634);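 as to AC50: actives raise the incidence of yolk sac edema above the DMSO baseline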
Procedure, shortened: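 Tropical 5D wild-type embryos, dechorionated with pronase at 4 hpf, were exposed singly from 6 hpf to 120 hpf under static, sealed, dark conditions at 28C with 0.64% DMSO final. Yolk sac edema was scored present/absent by brightfield microscopy.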

Structure (SMILES) | outcome | AC50
CCCCCCC(=O)O | inactive | –
CCCCCCCCCCCCc1ccccc1S(=O)(=O)O | inactive | –
OCCC(F)(F)C(F)(F)C(F)(F)C(F)(F)C(F)(F)C(F)(F)F | inactive | –
COCC(C)O (stereo not given) | inactive | –
CC(C)CCCCCCOC(=O)CCCCC(=O)OCCCCCCC(C)C | inactive | –
O=C(O)c1ccccc1C(c1ccc(O)cc1)c1ccc(O)cc1 | inactive | –
CCCCCCCCOC(=O)CCCCCCCCC(=O)OCCCCCCCC | inactive | –
CCc1nn(C2CCCCC2)c2cc(C3(C#N)CCC(C(=O)O)CC3)ccc12 (stereo not given) | – | 0.324 µM (active)
C[C@@H]1C[C@H]2[C@@H]3CCC4=CC(=O)C=C[C@]4(C)[C@@]3(F)[C@@H](O)C[C@]2(C)[C@@]1(O)C(=O)COP(=O)(O)O | inactive | –
CC1=C(/C=C/C(C)=C/C=C/C(C)=C/C(=O)O)C(C)(C)CCC1 | – | 0.214 µM (active)
NC(=O)N1C(=O)C(C(=O)c2cc(Cl)cs2)c2cc(F)c(Cl)cc21 (stereo not given) | inactive | –
CN1CCN(c2ccccc2/C=C2\SCCN(c3ccc(Cl)c(Cl)c3)C2=O)CC1 | inactive | –
OC1CCCCC1 | inactive | –
NC(=O)N(O)[C@@H]1C=C[C@H](Oc2cccc(Oc3ccc(F)cc3)c2)C1 | inactive | –
CC(=O)NC1(c2cccc(F)c2)CCN(CC[C@@]2(c3ccc(Cl)c(Cl)c3)CN(c3ccccc3)C(=O)CO2)CC1 | inactive | –
CCN(CC)CCNc1ccc(CNC=O)c2sc3ccc(OC)cc3c(=O)c12 | inactive | –
COc1ccc([N+](=O)[O-])cc1N | inactive | –
Cc1cc(CCN2CCN(c3nsc4ccccc34)CC2)cc2c1NC(=O)CC2(C)C | – | 3.6 µM (active)
CCCCCCCCCCCCCCCS(=O)(=O)Oc1ccccc1 | inactive | –
CCCCC(CC)COC(=O)CCCCC(=O)OCc1ccccc1 (stereo not given) | inactive | –
c1ccc2c(c1)Cc1ccccc1-2 | inactive | –
CC[C@H](C)[C@@H](C(=O)O)n1sc2ccccc2c1=O | inactive | –
O=C(OCCOCCOC(=O)c1ccccc1)c1ccccc1 | inactive | –
CC(O)CO (stereo not given) | inactive | –
CCC(C)(C)C1CCC(O)CC1 (stereo not given) | inactive | –
CN1CCC[C@H]1c1cccnc1 | inactive | –
